Bioassay records from PubChem.
Most compounds without a hit are left out; they make up all but 4.6% or so of the library.
D1 potentiator: potentiators of human D1 dopamine receptor; P21728; potentiation, % at 10 µM; 0.036% of 360,000 active; HEK293 TREx D1 cells, calcium flux, dopamine EC20 potentiation; in the data active means potentiation above about 30%; further: 0% is about no effect
TRHR ag: activates the human TRH receptor. TRHR cells, calcium flux fluo-8, FDSS agonist mode. AID 493084. 0.18% of 360,000 active. activation, % at 2 µM. P34981; further: 0% is about no effect
Target sequence (P34981 whole entry, looked up): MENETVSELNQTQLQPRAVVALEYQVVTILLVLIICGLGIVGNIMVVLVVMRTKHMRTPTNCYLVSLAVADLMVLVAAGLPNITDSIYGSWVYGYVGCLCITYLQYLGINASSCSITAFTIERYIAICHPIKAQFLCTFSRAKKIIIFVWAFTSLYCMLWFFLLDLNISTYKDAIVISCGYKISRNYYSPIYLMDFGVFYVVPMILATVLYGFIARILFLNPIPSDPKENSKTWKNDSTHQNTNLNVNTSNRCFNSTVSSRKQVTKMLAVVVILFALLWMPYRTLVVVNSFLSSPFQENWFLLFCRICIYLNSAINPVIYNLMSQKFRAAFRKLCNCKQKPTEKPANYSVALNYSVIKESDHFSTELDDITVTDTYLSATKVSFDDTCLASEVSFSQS
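Fluo-8-loaded TRHR cells; 10 s baseline, compound added, kinetic Ca2+ fluorescence read 1/s, agonist mode.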
D1 antagonist: blocks dopamine activation of the human D1 receptor; P21728; 3.2% of 360,000 active; AID 504652; HEK293 TREx D1 cells, calcium flux, dopamine EC80; active compounds read low; activity change, negative = inhibition, % at 10 µM; in the data active means activity change below about -30%; further: on the % scale 0 is the no-effect control and ±100 the full control effect
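Calcium flux readout: force-coupled, inducible Hek293 Trex D1 line, cells induced overnight at 30 C with tetracycline, dye-loaded 30–90 min at RT. Antagonism scored against EC80 dopamine challenge given 180 s after compound.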
TRHR PAM: TRH receptor (human) allosteric enhancement; TRHR cells, fluo-8 calcium fluorescence, EC20 TRH enhancement; P34981; 0.66% of 360,000 active; enhancement, % at 2 µM; in the data active means enhancement above about 30%; further: 0% is about no effect
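Enhancer read-out: after compound pinning and an initial kinetic agonist-mode read, an EC20 of TRH (10 nM final) was injected and fluo-8 calcium signal (Ex 480/Em 530) followed at 1 s/cycle for 100 cycles in TRHR-expressing cells.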
D1 agonist: activates the human D1 dopamine receptor. P21728. HEK293 T-REx D1 cells, calcium flux, agonist mode. activation, % at 2 µM. 1% of 360,000 active; further: 0% is about no effect
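Agonism was scored from calcium flux recorded over 180 s (1 read/s) after pintool compound addition, following a 10-cycle baseline. Cells were inducible force-coupled HEK293 TREx D1, plated overnight at 30 C and loaded with no-wash calcium dye.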
* marks the source's active call; other numbers are inactive results; ! = a repeat was not active. Unless noted, no stated cut-off is given here; in the data, active means activation above about 30%; inactive means the rest.

Screening COC(=O)c1ccc(NC(=O)CN2CCN(S(=O)(=O)c3cc(Cl)ccc3OC)CC2)cc1 returned D1 potentiator -5.9, TRHR ag -1.9, D1 antagonist 2.0, TRHR PAM 0.4 and D1 agonist 38.0*.
`CCOC(=O)N1CCc2c(sc3c2c(=O)n(Cc2ccccc2)c(=O)n3Cc2ccccc2Cl)C1` gave D1 potentiator -1.6, TRHR ag -0.6, D1 antagonist 3.9, TRHR PAM 21.9 and D1 agonist 0.1.
For CCOC(=O)NC(=O)/C(C#N)=C/c1ccc(N(C)C)cc1 the results were D1 potentiator -4.8, TRHR ag 10.5, D1 antagonist -25.8, TRHR PAM 13.4 and D1 agonist 30.8*.
For Cc1ccc2c(c1)sc1nc(-c3cc4cc(Cl)ccc4oc3=O)cn12 the results were D1 potentiator -2.1, TRHR ag 0.5, D1 antagonist 1.2, TRHR PAM 0.1 and D1 agonist 3.0.
Screening O=C(NCCCN1CCN(c2ccc(F)cc2)CC1)Nc1ccc(Cl)cc1 returned D1 potentiator -2.5, TRHR ag 1.8, D1 antagonist -77.4*, TRHR PAM -4.8 and D1 agonist 68.7*.
`CCc1ccc(C(=O)CC2(O)C(=O)N(Cc3ccc(C)cc3)c3ccccc32)cc1` (stereo unspecified) gave D1 potentiator 2.2, TRHR ag -0.3, D1 antagonist -4.0, TRHR PAM -6.5 and D1 agonist -0.8.
`CCOC(=O)c1c(C)n(-c2ccc(C)cc2)c2ccc(OCC(O)CNCC3CCCO3)cc12` (stereo unspecified) gave D1 potentiator -0.2, TRHR ag -0.1, D1 antagonist 34.6, TRHR PAM 0.9 and D1 agonist 60.2*.
O=C(Cc1csc(-c2ccc(Cl)cc2)n1)Nc1cccc(S(=O)(=O)NC2=NCCC2)c1 was read as D1 potentiator -3.3, TRHR ag -0.2, D1 antagonist -16.5, TRHR PAM -0.4 and D1 agonist -0.6.
For Cc1cc(NC(=O)CSc2cn(CC(=O)N(C(C)C)C(C)C)c3ccccc23)no1 the results were D1 potentiator -6.5, TRHR ag -1.5, D1 antagonist 2.5, TRHR PAM -5.2 and D1 agonist -0.4.
`O=C(CN1C(=O)CSc2ccc(C(F)(F)F)cc21)Nc1ccccc1` gave D1 potentiator -2.8, TRHR ag 3.0, D1 antagonist -5.1, TRHR PAM -3.1 and D1 agonist 30.1*.
`Cc1cccn2c(=O)c(C(=O)NCc3ccccc3Cl)c(O)nc12` gave D1 potentiator -1.2, TRHR ag 0.0, D1 antagonist 5.3, TRHR PAM -3.3 and D1 agonist -0.5.
For COc1cccc(OCC(=O)NC2CC(=O)N(c3cccc(OC)c3)C2)c1 (stereo unspecified) the results were D1 potentiator 2.1, TRHR ag 0.1, TRHR PAM 1.6 and D1 agonist 0.5.
CC(C)NS(=O)(=O)c1ccc2nc(NC(=O)c3cncc(Br)c3)sc2c1 was read as D1 potentiator 1.2, TRHR ag 0.4, D1 antagonist -52.2*, TRHR PAM 0.2 and D1 agonist 2.1.
`CN(C)CCCN(C(=O)c1ccc2ccccc2c1)c1nc2cc3c(cc2s1)OCO3` gave D1 potentiator -3.5, TRHR ag 0.6, D1 antagonist 5.6, TRHR PAM 5.6 and D1 agonist 36.3*.
O=C(COC(=O)CN1C(=O)c2ccccc2C1=O)Nc1ncc(Cl)cc1Cl was read as D1 potentiator -3.7, TRHR ag -0.1, D1 antagonist -7.0, TRHR PAM 13.6 and D1 agonist 0.4.
NCCOc1ccccc1Cc1ccccc1 was read as D1 potentiator -24.5, TRHR ag -0.8, D1 antagonist -55.4*, TRHR PAM 6.6 and D1 agonist 61.9*.
For Cc1ccc(C=Nc2ccccc2C(=O)Nc2ccccc2)cc1 the results were D1 potentiator -4.5, TRHR ag -0.5, D1 antagonist -9.0, TRHR PAM 6.1 and D1 agonist 0.2.
Screening COc1cccc(OC)c1C(=O)Nc1cccc(-n2cnnn2)c1 returned D1 potentiator -0.1, TRHR ag -0.1, D1 antagonist -35.0*, TRHR PAM -0.2 and D1 agonist 2.1.
`CCSc1nnc(NC(=O)c2cccc(S(=O)(=O)N(C)c3ccc(C)cc3)c2)s1` gave D1 potentiator -6.7, TRHR ag -0.2, D1 antagonist -53.9*, TRHR PAM -2.9 and D1 agonist 2.9.
`Cc1nc2ccc(-c3ccccc3)cc2o1` gave D1 potentiator -3.0, TRHR ag -0.1, D1 antagonist -45.9*, TRHR PAM -6.8 and D1 agonist 0.6.
For CCOc1ccc(CNC(=O)CCn2c(=O)c3cccn3c3ccc(F)cc32)cc1 the results were D1 potentiator -0.1, TRHR ag -0.3, D1 antagonist 6.9, TRHR PAM 10.7 and D1 agonist -1.0.
For Cn1c(=O)c2c(nc(SCC(=O)NCc3ccc4c(c3)OCO4)n2Cc2ccccc2)n(C)c1=O the results were D1 potentiator 4.2, TRHR ag -0.3, D1 antagonist -2.6, TRHR PAM -0.1 and D1 agonist -4.7.
For COc1ccc(CN(C(=O)c2cc(=O)c3ccccc3o2)C2CCS(=O)(=O)C2)cc1OC (stereo unspecified) the results were D1 potentiator 13.1, TRHR ag 0.4, D1 antagonist -36.9*!, TRHR PAM -3.0 and D1 agonist 3.6.
`CC(=O)NS(=O)(=O)c1ccc(N=NN2CCCCCC2)cc1` gave D1 potentiator 4.8, TRHR ag 0.3, D1 antagonist -0.3, TRHR PAM -3.6 and D1 agonist -1.0.
For Cc1ccc(CCNC(=O)C2CC(c3cc(C(F)(F)F)cc(C(F)(F)F)c3)=NO2)cc1 (stereo unspecified) the results were D1 potentiator 5.0, TRHR ag 1.4, D1 antagonist 14.3, TRHR PAM 2.1 and D1 agonist 13.6.
For CSCc1ccc(C(=O)NCCSc2ccc(Br)cc2)cc1 the results were D1 potentiator -11.9, TRHR ag -0.9, D1 antagonist -36.8*, TRHR PAM -2.8 and D1 agonist 5.2.
`COC(=O)C1=C(C)N(Cc2ccc(OC)cc2)C(=O)/C1=C\c1ccco1` gave D1 potentiator -9.8, TRHR ag 0.4, D1 antagonist -34.3*, TRHR PAM -3.9 and D1 agonist 2.0.
`Cc1ccc2[nH]c3c(NCCN4CCOCC4)ncnc3c2c1` gave D1 potentiator -2.1, TRHR ag 0.1, D1 antagonist -1.7, TRHR PAM 0.9 and D1 agonist 1.7.
Cc1cc(N2CCCC2)ccc1/C=C1\NC(=S)N(C)C1=O was read as D1 potentiator 7.3, TRHR ag 63.5*, D1 antagonist -7.5, TRHR PAM 8.1 and D1 agonist 213.1*.
COc1ccccc1CNC(=O)C1CCN(S(=O)(=O)c2ccc(-n3cnnn3)cc2)CC1 was read as D1 potentiator -7.2, TRHR ag -1.0, D1 antagonist -38.7*, TRHR PAM -1.8 and D1 agonist 5.3.
